The values that follow come from PubChem BioAssay.

For this assay, the system named is Wnt5a (protein binding on small-molecule microarray). As to the kind of experiment: small molecules binding Wnt5a protein – biophysical, small-molecule microarray, 635/667 nm fluorescence, primary screen (AID 1142).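 Note: fluorescence read at 667 nm with signal to noise per printed feature.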 The settings on record: 635 nm fluorescence, higher = more signal.
In turn, `CO[C@H]1COC(=O)[C@H](CCSC)NC(=O)CC=C[C@@H](C)[C@H](OC)COC(=O)[C@@H](OCc2ccccc2)C=C[C@@H]1C` gave a composite z-score of 0.211.
For the compound `COC(=O)[C@H](C)NC(=O)CCC1CC(OC(=O)NCCc2ccc(F)cc2)CC2(CCCC(COC(=O)NCCc3ccccc3OC)O2)O1` (stereo not given in full), the composite z-score amounted to 0.249.
Compound `CC(C)CN1CCc2nc(-c3ccccc3)c3c(c2C1)CO[C@@H](C)C3` had a composite z-score of 0.379.
To `CC(C)[C@@H](OCc1ccccc1)[C@H](C)CON=C1[C@H]2CCn3c(=O)n(-c4ccccc4)c(=O)n3[C@H]2[C@H](O)[C@@H]2O[C@H]12` belongs 0.186.
As to `CON=C(C)CCN1CCc2nc(-c3ccccc3)c(-c3ccccc3)cc2C1`, the composite z-score was -0.0635.
To `COc1ccc(OC[C@H]2CN3[C@@H](CC[C@@H](C)[C@@H]3c3ccc(Br)cc3)C(=O)O2)cc1` belongs -0.144; to `O=C(NN=C1C[C@@H](O)[C@@H](O)[C@@H]2[C@@H]3C(=O)N(c4ccc(F)cc4F)C(=O)[C@@H]3CC[C@H]12)OCc1ccccc1`, -0.0874; to `COC(=O)[C@H](C)NC(=O)CCC1CC(OC(=O)NCc2cccc3ccccc23)CC2(CCCC(COC(=O)NCc3ccccc3)O2)O1` (stereo not given in full), 0.276.
As to `O=C1C2=CC[C@H]3C(=O)N(C4CCCCC4)C(=O)[C@H]3[C@H]2[C@H](O)[C@@H]2O[C@H]12`, the composite z-score is -0.272.
For the compound `C#CCCCON=C1C[C@@H](O)[C@@H](O)[C@@H]2[C@@H]3C(=O)N(C[C@@H]4CCCO4)C(=O)[C@@H]3CC[C@H]12`, the composite z-score is -0.0106.
For the compound `O=C1[C@H]2CCn3c(=O)n(-c4ccccc4)c(=O)n3[C@H]2[C@H](O)[C@@H]2O[C@H]12`, the composite z-score was determined as 0.0253.
For the compound `CC(=O)OC[C@H]1O[C@H](CC=NOCC[C@@H]2C=C[C@H](OC(C)=O)[C@@H](COC(C)=O)O2)C=C[C@@H]1OC(C)=O`, the composite z-score worked out at 0.288.
Take `CCCNC(=O)OC[C@H]1O[C@H](CCON=C[C@@H](C)[C@H](OCc2ccccc2)C(C)C)C=C[C@@H]1Oc1ccc(OC)cc1`: the composite z-score is -0.146.
To `CC(CCC(=O)OC[C@H]1O[C@H](C#Cc2ccccc2)C=C[C@@H]1Oc1ccc(C)cc1)=NOC(C)CN1CCCCc2nc(C)c(C)cc21` (stereo not given in full) belongs -0.271; to `CCN1C(=O)[C@H]2[C@H]3[C@H](O)[C@H](O)CC(=NNC(=O)OCc4ccccc4)[C@H]3CC[C@H]2C1=O`, 0.038; to `CO[C@@H](C(C)C)[C@@H](C)C1OC(=O)CC1O` (stereo not given in full), -0.124.
The compound `CC(C)=NOC(C)CN1CCCc2nc(C)c(C)cc21` (stereo not given) displayed a composite z-score of 0.299.
As to `CO[C@@H]1[C@H](O)CO[C@H]1C=Cc1ccccc1`, the composite z-score was -0.174.
To `COc1ccc(O[C@H]2C=C[C@@H](C#Cc3ccccc3)O[C@@H]2CO)cc1` belongs -0.0391; to `CC(CCC(=O)OC[C@H]1O[C@H](C#Cc2ccccc2)C=C[C@@H]1Oc1ccc(C)cc1)=NOC[C@@H](C)[C@H](OCc1ccccc1)C(C)C`, -0.174.
In the case of `CC(CCN1CCc2nc(-c3ccccc3)c(-c3ccccc3)cc2C1)=NOC(C)CN1CCCc2nc(C)c(C)cc21` (stereo not given), the composite z-score worked out at 0.281.
To `CCOC(=O)[C@H](CC(C)C)NC(=O)CCC1CC(OC(=O)NCc2ccc3c(c2)OCO3)CC2(CCCC(COC(=O)NCCc3ccc(Cl)cc3)O2)O1` (stereo not given in full) belongs 0.277.
For `CC(=O)OC[C@H]1O[C@@H](ON=C(C)CCC(=O)OC[C@H]2O[C@H](C#Cc3ccccc3)C=C[C@@H]2Oc2ccc(C)cc2)[C@H](OC(C)=O)[C@@H](OC(C)=O)[C@@H]1OC(C)=O`, the composite z-score was 0.428.
To `CC(C)CON=C1C[C@@H](O)[C@@H](O)[C@@H]2[C@@H]3C(=O)N(c4ccc(F)cc4F)C(=O)[C@@H]3CC[C@@H]12` belongs -0.0608.
In turn, `CCOC(=O)CCN1C(=O)[C@H]2[C@H]3[C@H](O)[C@H](O)CC(=NO[C@@H]4O[C@H](CO)[C@@H](O)[C@H](O)[C@H]4O)[C@H]3CC[C@H]2C1=O` came in with a composite z-score of -0.167.
Take `CCOC(=O)[C@H](Cc1ccccc1)NC(=O)CCC1CC(OC(=O)NCc2cccc3ccccc23)CC2(CCCC(COC(=O)NCCc3ccc(Cl)cc3)O2)O1` (stereo not given in full): the composite z-score amounted to 0.0449.
To `CCN1C(=O)[C@H]2[C@H]3[C@H](O)[C@H](O)CC(=NOC[C@@H](O)COCc4ccco4)[C@H]3CC[C@H]2C1=O` belongs -0.13.
To `C#CCCCON=C1C[C@@H](O)[C@@H](O)[C@@H]2[C@@H]3C(=O)N(C4CCCCC4)C(=O)[C@@H]3CC[C@@H]12` belongs -0.0633.
To `COC(=O)[C@H](CCSC)NC(=O)CC=C[C@@H](C)CO` belongs 0.848; to `CCc1cc2c(nc1CC)CCN(CCC(C)=NO[C@@H]1O[C@H](COC(C)=O)[C@@H](OC(C)=O)[C@H](OC(C)=O)[C@H]1OC(C)=O)C2`, 0.503.
